Source: PubChem (National Center for Advancing Translational Sciences (NCATS))
OvCa metastasis – blocks SKOV3ip1 adhesion and invasion in omental model; SKOV3ip1-GFP adhesion/invasion on 3D omental model, fluorescence; Potency, µM (series often up to 45.8 µM), without a hit: at the top dose activity change, negative = inhibition, hits mostly inhibitors; 46,000 tested, 0.1% active;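 note: plate controls were DMSO wells for no effect and tomatine positive control wells for full effect; nearly all actives have a fitted effect of over 65% in size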
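Adhesion/invasion was scored as fixed GFP-labeled SKOV3ip1 cell counts (488/509 nm), normalized to DMSO and tomatine controls. Cancer cells in serum-free medium, with four compound doses (0.36-46 umol/L), sat 2 hr at RT then 16 hr at 37 C on a 48 hr fibroblast/mesothelial/ECM culture.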
PMP22 txn – modulates PMP22 transcription in S16 Schwann cells. AID 1508649. 43,000 tested, 2% active. Potency, µM (series often up to 57.5 µM), without a hit: at the top dose activity change, negative = inhibition, actives largely listed as inhibitors. S16 Pmp22-F2sN Schwann cells, FLuc/NLuc coincidence luminescence, 24 h; active = clear falling dose curves in both reporters; inconclusive = both reporters move, but less clearly or upward; inactive = either reporter flat; the % is the NLuc reporter signal
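qHTS, 1536-well. Cells seeded, compounds added by pin tool, 24 h 37C. Nano-Glo reagent 1 (lysis/FLuc), 10 min RT, read; Stop&Glo, 10 min RT, read NLuc.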
p53null 32C kill – p53 null cell cytotoxicity, permissive temperature; H1299-neo p53 null cells, ATP luminescence, 24 h, 32C; Potency, µM (top dose mostly 46.1 µM), without a hit: at the highest dose activity change, negative = cytotoxicity, usual class: cytotoxic; 55,000 tested, 0.62% active; AID 903;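 note: 0% = DMSO only and -100% = full killing by 100 µM tamoxifen; nearly all actives have a fitted effect of over 55% in size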
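AC50 values derive from Hill modelling of qHTS concentration-response data (up to 46 uM) in H1299-neo cells. Cells were treated 24 h at 32C following overnight attachment at 37C; viability was read as cellular ATP.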
p53null 39C tox – selectivity test: cytotoxicity in p53 null cells, nonpermissive temperature; 55,000 tested, 0.97% active; H1299 p53-null (neo) cells, 39C, ATPlite viability, 24 h; Potency, µM (top dose mostly 46.1 µM), for the others: top-dose activity, negative = cell killing, usual class: cytotoxic;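 note: 0% = DMSO only and -100% = full killing by 100 µM tamoxifen; nearly all actives have a fitted effect of over 50% in size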
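Luminescent ATP signal reported cell survival after H1299 lines (neo, p53 null; or p53 A138V) received up to 46 uM compound and 24 hr incubation at 39C.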
mTORC1 inh – reduces mTORC1 signaling in Tsc2 and p53 null MEF cells | AID 493208 | 44,000 tested, 0.78% active | Potency, µM (highest dose often 38.3 µM), for the others: at the highest dose activity change, negative = inhibition, most hits filed as inhibitors | Tsc2-/- p53-/- MEF, phospho-rpS6 immunofluorescence/PI, 24 h;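 note: plate controls were DMSO for no effect and rapamycin for full effect; nearly all actives have a fitted effect of over 50% in size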
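Tsc2-/-, p53-/- MEFs (empty-vector stable line) in DMEM + 10% FBS were treated with compounds 24 h at 37 degree Celsius, fixed, and immunostained for phospho-rpS6 (Alexa-488) with propidium iodide counterstain. Laser-scanning cytometry gave % positive cells, normalized against 7.5 nM rapamycin and DMSO.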
S16 viability – cytotoxicity in S16 Pmp22-F2sN Schwann cells | S16 Pmp22-F2sN Schwann cells (luciferase reporters placed in the Pmp22 gene) viability, CellTiter-Glo, 24 h | Potency, µM (doses to about 57.5 µM), without a hit: at the highest dose activity change, negative = cytotoxicity, most hits filed as cytotoxic | 43,000 tested, 0.48% active | AID 1508642; note: nearly all actives have a fitted effect of over 65% in size
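Seed 500-1,000 S16 Pmp22-F2sN cells per well in phenol-red-free DMEM with 10% heat-inactivated FBS; pin-add 23 nL compound; incubate 24 h at 37C; add CellTiter-Glo, wait 15 min protected from light; read luminescence.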
* marks the source's active call; other numbers are inactive results; i = inactive; ? = inconclusive; . = no result given; [ ] = another dose, or the depositor's remark. A selection: hits, their analogues and other compounds. The true share with any hit is near 3.1%. Unless noted, calls come from the whole dose curve; as a rule, active = well fitted curve in the direction sought with a large enough effect; inconclusive = small, poorly fitted or top-dose-only effect, or another doubt; inactive = no such curve, though single readings can be large; an effect the other way counts as inactive or inconclusive. Unless noted, % is set by controls: 0 for no effect and ±100 for the full control effect; potency is the fitted concentration of half-maximal effect.

SMILES	OvCa metastasis	PMP22 txn	p53null 32C kill	p53null 39C tox	mTORC1 inh	S16 viability
COc1ccc(Nc2nc3c(S(=O)(=O)c4ccccc4)nnn3c3ccsc23)cc1OC	-7%	-7%	-4%	2%	-5%	14%
COc1ccc(C(=O)Nc2cc(C(C)C)c(O)c(S(=O)(=O)c3ccc(Cl)cc3)c2C)cc1	1%	18%	3%	-12%	-1%	-7%
CN1C(=O)c2ccccc2Sc2ccc(NC(=O)c3ccc(C(F)(F)F)cc3)cc21	-9%	11µM*	15%	4%	0%	-11%
CC[C@H](CC#N)OC(=O)N[C@@H](C)c1cccc(NC(=O)Nc2ccc(-c3cnco3)c(OC)c2)c1	-25%	.	.	.	.	.
Cn1c(C(=O)NCCc2ccccc2)cc2sc(Cl)cc21	1%	14%	11µM*	7.9µM*	0%	-5%
CC(=O)c1ccc(S(=O)(=O)Nc2ccc(-c3ccc(N4CCCCC4)nn3)cc2)cc1	5%	.	?	16µM*	-3%	.
O=C(Nc1ccc2c(c1)CCC2)c1ccc(F)cc1	.	.	10µM*	-30%	.	.
COc1cccc(C2=C(C(C)=O)Sc3nncn3N2C(C)=O)c1	-18%	?	-8%	-2%	-10%	?
O=S1(=O)N=C(Nc2nc3c(s2)CCCC3)c2ccccc21	.	.	11µM*	5.6µM*	.	.
CCOC(=O)CSc1nc2ccc(NC(=O)c3ccc(C)cc3)cc2s1	-6%	3%	10µM*	?	-4%	4%
COC(=O)c1c(-c2ccc(Cl)cc2)noc1N1CCN(c2ccc(C(C)=O)cc2)CC1	-3%	2.7µM*	2%	-12%	-15%	?
Cn1c(=O)c(F)c(Nc2ccc(I)cc2F)c2c(=O)n(C[C@@H](O)CO)cnc21	2%	.	.	.	.	.
CC(=O)N(C)C1(c2ccccc2)CCN(CCC[C@]2(c3ccc(Cl)c(Cl)c3)CCCN(C(=O)c3ccccc3)C2)CC1	-13%	.	.	.	.	.
Cc1ccc(-c2cc(C(=O)NC(C)c3ccccc3)c3ccccc3n2)cc1C (stereo unspecified)	4%	10%	-13%	16%	15%	-2%
COc1ccc(C(=O)Nc2ccc3nc(N4CCC(C)CC4)cc(C)c3c2)cc1	0%	-7%	?	?	-8%	14%
O=C1CC(c2ccccc2)Cc2[nH]c(=O)c(-c3nc(-c4cccc(Cl)c4)cs3)cc21 (stereo unspecified)	?	-21%	22%	-16%	12µM*	?
C[C@@H]1O[C@@H](O[C@H]2CC[C@@]3(C)[C@H](CC[C@@H]4[C@H]3C[C@@H](O)[C@]3(C)[C@@H](C5=CC(=O)OC5)CC[C@]43O)C2)C[C@H](O)[C@@H]1O[C@H]1C[C@H](O)[C@H](O[C@H]2C[C@H](O)[C@@H](O)[C@@H](C)O2)[C@H](C)O1 (stereo in doubt)	-16%[92.2 µM]	.	.	.	.	.
CC(C)OCCCN1C(=O)c2[nH]nc(-c3ccccc3O)c2C1c1ccc(OCc2ccccc2)cc1 (stereo unspecified)	?	?	48%	13µM*	?	?
CC(C)OC(=O)[C@H](C)N[P@](=O)(OC[C@H]1O[C@@H](n2ccc(=O)[nH]c2=O)[C@](C)(F)[C@H]1O)Oc1ccccc1	1%	.	.	.	.	.
CC(C)C(=O)Nc1ncc(-c2cc(C(F)F)nn2-c2c(Cl)cccc2Cl)s1	-24%	.	.	.	.	.
CCOC(=O)c1ccc(Nc2nc3nonc3nc2Nc2cccc(C)c2C)cc1	?	11µM*	6%	?	-20%	?
O=C(NC1CCNCC1)c1[nH]ncc1NC(=O)c1c(Cl)cccc1Cl	19%	.	.	.	.	.
CCCN(CCC)S(=O)(=O)c1ccc(C(=O)Nc2cccc(-c3nc4ccccc4[nH]3)c2)cc1	?	19µM*	17%	15%	-2%	?
c1ccc(N2CCN(c3ncnc4c3nc3n4CCCC3)CC2)cc1	16%	?	-11%	-13%	1%	?
COc1cccc(NC(=O)CSc2nnc(NC(=O)NC3CCCCC3)s2)c1	6%	?	13µM*	-10%	-4%	5%
SMILES	OvCa metastasis	PMP22 txn	p53null 32C kill	p53null 39C tox	mTORC1 inh	S16 viability
COc1cc(/C=N/O)ccc1OCc1ccc(C(=O)O)cc1	.	.	13µM*	8.9µM*	.	.
Clc1ccc(Nc2nnc(Cc3ccncc3)c3ccccc23)cc1	-16%	.	.	.	.	.
CS(=O)(=O)c1oc(-c2ccc(F)cc2)nc1S(=O)(=O)c1ccc(Cl)cc1	i	4.5µM*	?	?	?	5.6µM*
Cc1cc(C)cc(C(=O)Nc2nnc3n2CCS3)c1	-14%	?	-9%	18%	0%	-25%
CC(C)CCNC(=O)c1cccc(Nc2nc3ccccc3n3nnnc23)c1	?	9.5µM*	-23%	?	?	20µM*
CC(C)CN(C[C@H](O)[C@H](Cc1ccccc1)NC(=O)O[C@H]1CCOC1)S(=O)(=O)c1ccc(N)cc1	-6%	.	.	.	.	.
CCCCNC(=O)CSc1c2c(nc3ccc(Cl)cc13)CCCC2	3%	?	8%	136%	?	40µM*
CCOc1ccc(Nc2nc(Nc3ccc(OCC)cc3)nc(N3CCOCC3)n2)cc1	-8%	5%	2%	0%	2.3µM*	4%
O=C(Nc1nc2cccc(-c3ccc(CN4CCS(=O)(=O)CC4)cc3)n2n1)C1CC1	15%	.	.	.	.	.
COc1ccc(N2Cc3cccc(C(=O)Nc4ccc(C(C)C)cc4)c3C2=O)cc1	i	?	?	4µM*	2%	?
CCN1CCN(c2cc(C)c3cc(NC(=O)c4cc(OC)cc(OC)c4)ccc3n2)CC1	?	?	?	?	13µM*	?
CCCN1CCN(CCCNC(=O)c2ccc3c(c2)sc2nc(-c4ccc(OCC)cc4)cn23)CC1	?	?	?	25µM*	?	?
CCCCS(=O)(=O)c1oc(-c2cccs2)nc1S(=O)(=O)c1ccc(F)cc1	?	3µM*	23%	55%	2.1µM*	2.8µM*
FC(F)(F)c1cccc(N2CCN(c3ncnc4c3nc3n4CCCC3)CC2)c1	3%	13µM*	-7%	-15%	0%	?
Cc1ccc2[nH]c(=O)c3cc(C(=O)NCCCN4CCC(C)CC4)sc3c2c1	?	?	-7%	?	3.3µM*	?
